Measured values taken from PubChem BioAssay AID588590 (National Center for Advancing Translational Sciences (NCATS), 2011).
“And” between values parts separate entries of the source, which are not always exact repeats. Identical values can stand only once. In all, about 390,000 compounds went through this assay and about 4,000 (1%) were called active. Inconclusive results (about 7%) are left out. Calls follow the shape of the dose curve; as a rule, active = well fitted inhibition curve with a large enough effect; inconclusive = small, poorly fitted or top-dose-only effect, or another doubt; inactive = no such curve, though single readings can be large or run the other way. The list comes from a sample in which actives are over-represented; it also holds similar structures and randomly drawn compounds. A structure can be active in one record and inactive in another.

Target: DNA polymerase iota (Homo sapiens) (UniProt Q9UNA4)
Sequence (Q9UNA4 whole entry, looked up): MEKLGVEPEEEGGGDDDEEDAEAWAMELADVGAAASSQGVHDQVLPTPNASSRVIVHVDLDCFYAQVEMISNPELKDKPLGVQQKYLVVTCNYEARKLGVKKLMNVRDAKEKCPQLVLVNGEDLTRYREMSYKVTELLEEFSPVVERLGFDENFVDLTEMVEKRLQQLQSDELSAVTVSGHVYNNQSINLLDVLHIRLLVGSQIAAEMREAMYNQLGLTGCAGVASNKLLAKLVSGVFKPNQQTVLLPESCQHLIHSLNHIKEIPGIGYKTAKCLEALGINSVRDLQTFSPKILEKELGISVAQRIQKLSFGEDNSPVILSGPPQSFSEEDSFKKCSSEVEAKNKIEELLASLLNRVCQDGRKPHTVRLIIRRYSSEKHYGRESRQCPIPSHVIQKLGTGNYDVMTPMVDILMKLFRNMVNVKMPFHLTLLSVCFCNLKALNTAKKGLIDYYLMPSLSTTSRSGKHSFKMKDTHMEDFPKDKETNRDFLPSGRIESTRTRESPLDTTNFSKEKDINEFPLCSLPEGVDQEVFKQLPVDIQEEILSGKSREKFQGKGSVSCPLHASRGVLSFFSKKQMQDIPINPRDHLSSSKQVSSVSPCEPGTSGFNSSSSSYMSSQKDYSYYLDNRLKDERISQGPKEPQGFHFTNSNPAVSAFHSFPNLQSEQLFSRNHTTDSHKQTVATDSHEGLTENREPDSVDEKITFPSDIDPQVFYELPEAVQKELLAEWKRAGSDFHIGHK
Test: qHTS for Inhibitors of Polymerase Iota
Details: Pol iota fluorescent replication assay, 10 min; series mostly up to 115 µM
Method in brief: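 Pol iota at 10 nM preincubated 15 min with compounds at room temperature; reaction started with fluorescent substrate, 50 nM final. Fluorescence read kinetically at 0 and 10 min; buffer-only wells as negative control.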
Potency is read from the fitted curve at half-maximal effect.

Potency, active:
COC(=O)c1ccc(COc2ccc(/C=C/C(=O)c3ccc(OC)c(CSCC(=O)O)c3)cc2OC)cc1 20 µM, COc1ccccc1C(=O)OCc1cc(=O)n2nc(-c3cccs3)sc2n1 79.4 µM, O=[N+]([O-])c1ccc(C=Nc2ccc(Cl)cc2Cl)s1 39.8 µM, c1ccc(CSc2nnc(-c3ccco3)c(-c3ccco3)n2)cc1 7.94 µM, COc1c(O)cc2oc(-c3ccc(O)c(O)c3)cc(=O)c2c1O 7.94 µM, COc1ccc(/C=C/C(=O)OCC(=O)NC2CCCCCC2)cc1OC 89.1 µM, COc1ccc(OCC(=O)Nc2cccc(C(=O)OCc3cc(=O)n4nc(C)sc4n3)c2)cc1 89.1 µM, COC1=C/C(=C/c2c(N)n3nc(CC(=O)N4CCOCC4)sc3nc2=O)C=CC1=O 22.4 µM, CN(C)C(CNC(=O)c1ccc(OCc2cn3ccccc3n2)cc1)c1ccco1 (stereo not drawn) 22.4 µM, O=C1COc2c1ccc(O)c2O 17.8 µM, CCCC(=O)n1nc(-c2ccccc2)nc1N 79.4 µM, CCOc1ccccc1NC(=O)CCc1nnc2ccc(NCc3ccco3)nn12 50.1 µM, Clc1ccccc1CSc1nnc(-c2ccco2)c(-c2ccco2)n1 14.1 µM, O=C(O)c1ccc(/C=C2\SC(=S)N(NC(=O)c3ccc(Br)cc3)C2=O)cc1 22.4 µM, CS(=O)(=O)c1ccc2c(c1)SC1=NC(=O)/C(=C/c3ccco3)C(=N)N12 14.1 µM, COc1ccc2[nH]c(C(=O)N/N=C/c3cc(OC)c(OC)c(OC)c3)cc2c1 17.8 µM, O=C(CN1CCN(S(=O)(=O)c2cc(Cl)ccc2Cl)CC1)c1ccc(O)c(O)c1 10 µM, O=C(COC(=O)c1ccccc1O)NCc1ccco1 35.5 µM

Potency, inactive:
CC(=O)Nc1ccc(NC(=O)C2CCCN2S(=O)(=O)c2cccc(C(F)(F)F)c2)cc1 (stereo not drawn), OC[C@H]1O[C@@H](n2cnc3c(N[C@H]4CC5CCC4C5)ncnc32)[C@H](O)[C@@H]1O (stereo partly drawn), COc1ccc(OC)c2sc(N3CCN(C(=O)C4COc5ccccc5O4)CC3)nc12 (stereo not drawn), COc1ccc(NC(=O)COc2ccc(C(=O)OCC(=O)N(C)C3CCS(=O)(=O)C3)cc2OC)cc1 (stereo not drawn), COc1ccc(CNC(=O)Cn2nnc(-c3ccc(S(C)(=O)=O)cc3)n2)cc1, CCCn1c2ccccc2c2cnn(CC(=O)N3CCCC(C(=O)OCC)C3)c(=O)c21 (stereo not drawn), O=C(Nc1ccc(F)cc1F)c1ccc2c(=O)n3c(nc2c1)CCCCC3, O=C(CNC(=O)c1ccc2ccccc2c1)Nc1ncccc1O, Cc1ccc(Nc2c(-c3ccc(C)cc3)nc3cnccn23)cc1, CCOC(=O)c1[nH]c(C)c(CCC(=O)N2CCN(c3ccccc3)CC2)c1C, CN(c1ccccc1)S(=O)(=O)c1ccc(Cl)c(C(=O)OCC(=O)N2CCOCC2)c1, N#Cc1c(C(F)(F)F)cc(-c2cccs2)nc1N1CCCCC1, CN1CCN(C(=O)Cn2c(C(F)(F)F)nc3ccccc32)CC1, CC(C)(C)C1CCC(NC(=O)c2cnn3c2NC(=C2CC2)C=C3C(F)F)CC1 (stereo not drawn), COc1cccc(NC(=O)CN2C(=O)c3ccccc3Sc3ncccc32)c1, CN(Cc1ccccc1)C(=O)c1cn(C)c2ccc(S(=O)(=O)N(C)C3CCCCC3)cc2c1=O, CCOc1ccc(N(C)S(=O)(=O)c2cc(-c3cnc(C)o3)ccc2OC)cc1, CCc1nnc(NC(=O)C2CCCN2S(=O)(=O)c2ccccc2)s1 (stereo not drawn), COc1ccccc1OCC(=O)OCc1cc(-c2ccco2)on1, COc1ccc(NC(=O)c2ccco2)cc1NC(=O)c1ccc(C#N)cc1F, CCOc1ccc(CCNC(=O)c2csc3c2CCCCC3)cc1, Cc1ccc(-c2nnc(SCC(=O)NCc3ccccc3)nc2-c2ccc(C)cc2)cc1, O=C(C[n+]1ccncc1)c1ccc2c(c1)CCCC2, O=C(COC(=O)c1ccccc1C(=O)N1CCN(c2ccccc2)CC1)NCc1ccccc1, Cc1ccc(OCC(=O)OCc2cc(=O)n3nc(C4CC4)sc3n2)cc1C, COc1ccc(NC(=O)Nc2cccc(-c3noc(C)n3)c2)cc1, CCN1CCN(CCCNC(=O)c2cnn(-c3ccc(C)cc3C)c2C2CCN(C(=O)OC(C)(C)C)CC2)CC1, CC(C)(C)c1ccc(C(=O)C[n+]2cccc3cc(Cl)ccc32)cc1, COc1cccc(N2CC(NC(=O)/C=C\c3ccccc3)CC2=O)c1 (stereo not drawn), Cc1ccc(OCC(=O)NCCCNC(=O)c2cccnc2)cc1C, COCCCNC(=O)Cn1cc(/C=C(\C#N)C(=O)N2CCN(c3ccccc3)CC2)c2ccccc21, O=C(Nc1cc(Cl)cc(Cl)c1)c1ccc2c(c1)N(Cc1cccc(Cl)c1)C(=O)c1ccccc1S2=O (stereo not drawn), CCOC(=O)c1sc2nc(CSCC(=O)OCc3ccc(C(=O)OC)o3)[nH]c(=O)c2c1C, CCOc1ccc(CNC(=O)C2CCCN(S(=O)(=O)N(CC)c3ccc(OCC)cc3)C2)cc1 (stereo not drawn), Cc1ccc(/C=N/NC(=O)Cn2nc(C)c(Br)c2C)o1, CCOC(=O)c1c(S(=O)(=O)N2CCCC(C(=O)NCc3ccc(F)cc3)C2)c(C)n(CC)c1C (stereo not drawn), CCOc1ccc(-c2cc3nc(C4CCN(C(=O)OC(C)(C)C)CC4)c(C(=O)Nc4cccc(CC)c4)cn3n2)cc1, CCc1cccc(CC)c1NC(=O)Cn1c(=O)c(-c2cc(C)ccc2NC(C)=O)nc2ccccc21, CC1(C)CCc2cc(S(=O)(=O)N3CCN(c4nc(-c5cccs5)nc5ccccc45)CC3)ccc2O1, COc1ccccc1N1CCN(C(=O)C2Cc3ccccc3CN2C(=O)c2ccco2)CC1 (stereo not drawn), COc1ccc(-c2nc(S(=O)(=O)c3ccccc3)c(N3CCCCC3)o2)cc1, CCOC(=O)c1c(NC(=O)Cc2coc3ccc(CC)cc23)sc2c1CCC2, COc1cc(Nc2nc(-c3ccc(OC)c(OC)c3)nc3ccccc23)cc(OC)c1, CCCOC(=O)c1c(NC(=O)c2cc3nc(-c4ccc(OC)cc4)cc(C(F)(F)F)n3n2)sc2c1CCCC2, COc1ccc(N2CCN(C(=O)CNC(=O)c3ccc(C(C)(C)C)cc3)CC2)cc1, Cc1ccc(S(=O)(=O)CCC(=O)OCC(=O)N(C)C2CCS(=O)(=O)C2)cc1 (stereo not drawn), Cc1ccc(NC(=O)Cn2cnc3nc4c(cc3c2=O)CCCC4)cc1Cl, Cc1ccc(OCC(=O)Nc2ccccc2C(=O)NC2CC2)cc1C, CC(=O)c1ccc[n+](C(C)CCC(C)[n+]2cccc(C(C)=O)c2)c1 (stereo not drawn), Cc1oc2c(c1C(=O)N1CCOCC1)C(=O)c1ccccc1C2=O, Cc1ccccc1N/N=C/c1ccc(N2CCOCC2)cc1, Cc1nn(-c2ccc(F)cc2)c(Cl)c1/C=C(/CCC(=O)O)c1nc2ccccc2s1, Cc1ccc(NC(=O)CN2c3ccccc3S(=O)(=O)c3ccccc32)cc1F, COc1ccc(CNC(=O)c2cc3c(-c4ccccc4F)nn(C)c3s2)c(OC)c1, COc1cc(-c2n[nH]c(=S)n2Cc2ccccc2)cc(OC)c1OC, COc1cc2nc(N3CCCN(C)CC3)nc(NC3CC3)c2cc1OC, Cc1noc(C)c1S(=O)(=O)Nc1ccc(C(=O)O)cc1, Cc1ccc(Nc2nnc(-c3ccc(C)c(S(=O)(=O)N4CCCCC4)c3)c3ccccc23)cc1, Cc1[nH]n(-c2ccc([N+](=O)[O-])cc2)c(=O)c1C=NCCN1CCN(C(=O)c2ccccc2F)CC1, O=c1[nH]c(CN2CCN(S(=O)(=O)c3ccc4c(c3)OCCO4)CC2)nc2sc3c(c12)CCCC3, Oc1ccccc1-c1nc2ccc(Cl)cn2c1Nc1ccc2c(c1)OCCO2, CCNC(=O)c1sccc1-n1cccc1, O=C(CSc1nc(=O)n(Cc2cccnc2)c2c1CCC2)Nc1ccc(F)cc1F, Cc1ccccc1Nc1nn2c(=O)c3ccc(C(=O)NCCc4ccc(Cl)cc4)cc3nc2s1, Cc1ccc(S(=O)(=O)N2CCN(S(=O)(=O)N3CCOCC3)CC2)cc1, CC1=C(C(=O)OCc2ccc(C)cc2)C(c2ccccc2Cl)CC(=O)N1 (stereo not drawn), COc1ccccc1CNc1nc2ccc(Cl)cc2n2cnnc12, CCN(CCCNC(=O)c1cc2cc3cc(OC)ccc3nc2s1)c1ccccc1, O=C(COc1ccccc1C(=O)Nc1ccccc1)Nc1cccc(F)c1, CCOc1ccc(CNCCSc2nnnn2C)cc1, CNc1ccc(-c2nc(-c3ccco3)no2)cc1[N+](=O)[O-], Cc1ccc(-c2nn3c(=O)cc(CN4CCN(C(=O)Nc5cccc(C(F)(F)F)c5)CC4)nc3s2)cc1, CN(Cc1ccccc1)c1ccc(/C=C/c2ccnc3ccccc23)cc1, Oc1ccc(-c2nc3ccc(Cl)cn3c2Nc2ccc3c(c2)OCO3)cc1

Potency, inactive and 44.7 µM (active):
CN(Cc1ccco1)S(=O)(=O)c1nnc(NC(=O)c2ccccc2)s1
